# Bioassay records as filed in PubChem BioAssay.
# A selection: hits, their analogues and other compounds. The true share with any hit is near 19%.
# DT40 TDP1 no CPT: qHTS for Inhibitors of human tyrosyl-DNA phosphodiesterase 1 (TDP1): qHTS in cells in absence of CPT. DT40 Tdp1-/- hTDP1 cells, no CPT, ATP luminescence, 48 h. Potency, µM (doses to about 46.2 µM), usual class: inhibitors. actives 15% (n = 420,000). AID 686978, 2013; note: nearly all actives have a fitted effect of over 55% in size
#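 Chicken DT40 Tdp1-/- cells complemented with human TDP1, screened without camptothecin (DMSO vehicle only), 400 cells/well. Compounds pin-transferred, cells incubated at 37 °C for at least 48 hr. Growth read as ATP-dependent luminescence (CellTiter-Glo, 30 min at RT).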
# uPA generation: cell surface uPA generation inhibition. cell surface uPA generation assay, qHTS. Potency, µM (titrated, usually from 38.3 µM), usual class: inhibitors. actives 0.31% (n = 330,000); active = well fitted inhibition curve with a large enough effect; inconclusive = small, poorly fitted or top-dose-only effect; inactive = no such curve, though single readings can be large or run the other way; tested in mouse RAW 264.7 cells; note: nearly all actives have a fitted effect of over 55% in size
# IL-1B inflam inh: inflammasome signaling inhibition, IL-1 beta readout. THP-1 LPS/ATP IL-1B secretion, AlphaLISA, 16 h; active compounds read low. activity change, % at 57.5 µM. actives 4.7% (n = 360,000). AID 743279; in the data active = activity change below about -50%; inconclusive = mostly about -30% to -49%
#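 THP-1 cells pretreated 1 hr with compounds (up to 57.5 uM final), then stimulated with LPS (250 ng/mL final) plus ATP (1.25 mM final); secreted IL-1B measured by AlphaLISA after 16 hr, decreased signal indicating inhibition.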
# HT1080 IDH1KD tx: kills HT-1080 cells with IDH1 knockdown; HT-1080 IDH1 knockdown viability, ATP luminescence, 48 h; Potency, µM (titrated, usually from 46.1 µM), hits mostly cytotoxic; actives 2% (n = 360,000)
#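 Using the IDH1-knockdown HT-1080 line run in the same batch and compound series as the NT line, viability after 48 h at 37 °C was determined by CellTiter-Glo luminescence and expressed as % activity.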
# DT40 TDP1 CPT: DT40-hTDP1 cell growth loss with CPT; Potency, µM (highest dose often 46.2 µM), most hits filed as inhibitors; actives 12% (n = 420,000); chicken DT40 Tdp1-/-;hTDP1 cells + 20 nM CPT, ATP luminescence, 48 h; AID 686979; note: nearly all actives have a fitted effect of over 55% in size
#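 Chicken DT40 Tdp1-/- cells complemented with human TDP1, 400 cells/well, exposed to compounds plus 20 nM camptothecin for at least 48 h at 37 C; viability read as ATP content by CellTiter-Glo luminescence.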
# HT1080NT lethal: kills 2HG-producing HT-1080-NT fibrosarcoma cells; HT-1080-NT fibrosarcoma viability, CellTiter-Glo ATP luminescence, 48 h; Potency, µM (top dose mostly 46.1 µM), hits mostly cytotoxic; actives 1.6% (n = 360,000);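 note: NT is the 2HG producing partner of a matched IDH1 knockdown line; nearly all actives have a fitted effect of over 55% in size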
#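 HT-1080-NT; 750 cells/well; 5% FBS RPMI; 48 h compound, 37 degrees C; CellTiter-Glo luminescence; curve fitting and curve-class assignment.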
# Numbers stand for hits; . = inactive; ? = inconclusive; / = no result shown; ! = repeats disagree; [ ] = remark or other dose. Unless noted, calls come from the whole dose curve; as a rule, active = well fitted curve in the direction sought with a large enough effect; inconclusive = small, poorly fitted or top-dose-only effect, or another doubt; inactive = no such curve, though single readings can be large; an effect the other way counts as inactive or inconclusive.
SMILES,DT40 TDP1 no CPT,uPA generation,IL-1B inflam inh,HT1080 IDH1KD tx,DT40 TDP1 CPT,HT1080NT lethal
Nc1[nH]c(C(=O)c2ccccc2)c(-c2ccc(Cl)cc2Cl)c1C(=O)c1ccc(Cl)c(Cl)c1,?,/,?,.,18.4µM,.
CC(C)(C)OC(=O)N1CCC(NC(=O)c2[nH]cnc2C(=O)Nc2cccc(Cl)c2)CC1,?,.,-58,.,?,.
O=C(NCC1CCCO1)C1CCN(C2CCN(CCCC3CCCC3)CC2)CC1 (configuration not stated),23.1µM,.,.,.,14.6µM,.
CN(Cc1ccccc1)C(=O)c1cccc(NC(=O)Cc2ccc(NC(=O)C3CCCN(C(=O)CCc4ccccc4)C3)cc2)c1 (configuration not stated),15µM,.,.,.,23µM,.
CCCNC(=O)C1(C)CCN(C(=O)c2ccc3snnc3c2)C1 (configuration not stated),.,/,.,.,.,.
Cc1ccc(NC(=O)C2CCCN(S(=O)(=O)c3cccnc3)C2)c(C)c1 (configuration not stated),.,.,.,.,.,.
O=C(CCN1CCN(Cc2ccccc2)CC1)NNC(=O)Nc1cccc([N+](=O)[O-])c1,.,.,.,.,.,.
COc1ccc(OCC(=O)Nc2cccc(OC)c2)cc1,.,.,.,.,.,.
Cc1ccccc1C(=O)NCc1ccc2c(c1)CCN2C(=O)c1ccc(F)cc1,.,/,/,/,.,/
COc1cccc(N2CCN(c3nc(C)cc(=O)[nH]3)CC2)c1,.,.,.,.,.,.
COC(=O)N1C(=O)[C@](c2ccccc2)(C(C)C)N1C(=O)OC,?,?,-92,.,?,.
CNC(=S)N1N=C(c2ccc(C)cc2)CC1c1ccc(Cl)cc1 (configuration not stated),10µM,.,.,.,13µM,.
Fc1ccc(-c2noc3ncnc(NCc4cccc(Cl)c4)c23)cc1,?,/,/,/,.,/
COC(=O)c1ccc(NC(=O)c2ccccc2NS(C)(=O)=O)cc1,?,.,.,.,?,.
CC(C(=O)O)N1CCCCC1 (configuration not stated),.,.,.,.,.,.
CC(C)c1ccc(NC(=O)CSc2nc3ccccc3nc2N2CCCC2)cc1,13µM,.,.,.,18µM,.
CCOc1ccc(/C=C/[N+](=O)[O-])c2ccccc12,2.9µM,/,-101,13µM,2.9µM,?
CCN(CC)CCCN=Cc1c(O)n(-c2ccccc2C)c(=O)c2ccccc12,.,.,.,.,?,.
O=C(NCC1CCCO1)C1CCN(C2CCN(C(=O)CC3CCCC3)CC2)CC1 (configuration not stated),.,.,.,.,.,.
CCc1ccc(C)c(OC(=O)c2cncc(Br)c2)c1,.,.,.,.,.,.
O=C(O)Cn1c(COc2ccc(Cl)cc2)nc2ccccc21,.,.,.,.,.,.
O=S(=O)(Nc1ccc(F)cc1F)c1ccc(-n2cccn2)cc1,?,/,/,/,16.4µM,/
CCC(C)NC(=O)c1cn(CC)c2ccc(S(=O)(=O)N3CCc4ccccc4C3)cc2c1=O (configuration not stated),?,/,/,/,21µM,/
COc1ccc(C(=O)N2CCN(c3nc4cc(C)cc(C)c4cc3C#N)CC2)cc1,18.4µM,/,.,.,?,.
CN1c2ccccc2-c2ccccc2S1(=O)=O,?,.,.,.,32µM,.
SMILES,DT40 TDP1 no CPT,uPA generation,IL-1B inflam inh,HT1080 IDH1KD tx,DT40 TDP1 CPT,HT1080NT lethal
CCOc1ccc2nc(NC(=O)Cc3cccs3)sc2c1,?,.,?,.,18.4µM,.
C[C@@H]1CC2OC(=O)[C@@]3(C)C(=O)CC[C@@](C)(C23)[C@@]1(O)CCc1ccoc1 (some centres not stated),.,.,.,.,.,.
Cc1ccc(OCC(=O)Nc2ccccc2C(=O)N2CCCC2)cc1,16µM,.,.,.,?,.
N#CC1=C(N)N(c2ccccc2)C2=C(C(=O)CCC2)C1c1ccsc1 (configuration not stated),.,/,.,?,.,11µM
O=C(Nc1ccc(Oc2ccccc2)nc1)C1CCN(Cc2ccccc2)CC1,.,.,?,.,?,?
COc1cc2c(cc1OC)CN(c1ccc(-c3ccccc3OC)nn1)CC2,23µM,.,/,.,?,.
Cc1cccc(C)c1Nc1nnc(SCC(=O)Nc2cc(S(=O)(=O)N3CCCCC3)ccc2Cl)s1,20.6µM,.,.,.,?,.
Cc1ccc(C)n1-c1ccc(C(=O)/C=C/N(C)C)cc1,?,.,-87,?,?,?
Cc1ccc(S(=O)(=O)NCCc2ccncc2)cc1[N+](=O)[O-],.,.,.,.,.,.
CC(CCc1ccccc1)NC(=O)Cn1ncc2c3ccccc3n(Cc3ccccc3F)c2c1=O (configuration not stated),8.2µM,/,/,/,8.2µM,/
CC(c1ccccc1)C1CC(=O)N(Cc2ccco2)C1=O (configuration not stated),20.6µM,.,.,.,?,.
CCCCC(OC(=O)CN1C(=O)COc2ccccc21)C(=O)NC1CCCCC1 (configuration not stated),16.4µM,.,.,.,.,.
Cc1nn(C(C)(C)C)c(OC(=O)c2cccs2)c1S(=O)(=O)c1ccccc1,?,.,.,?,.,21µM
CC(C)(C)CC(=O)Nc1cccc2c1CCCC2,.,.,.,.,.,.
Cc1ccc(CNC(=O)C2CC(c3cc(C(F)(F)F)cc(C(F)(F)F)c3)=NO2)o1 (configuration not stated),4.61µM,?,.,23.1µM,3.26µM,?
COc1ccc(C2=NOC(C(=O)NCc3ccco3)C2)cc1 (configuration not stated),2.82µM,/,.,6.31µM,3.98µM,7.08µM
CC(C)COC(=O)NCCCOC(=O)Nc1ccccc1,?,.,.,.,?,.
